Source: PubChem BioAssay (NCI)
Compounds without any hit were thinned out: in the full panel of roughly 79,000, 15% have a hit. Active and inactive are the calls of the source. Rule as the data show it: active = growth inhibition above about 70%; inactive = the rest.

Experiment: NCI Yeast Anticancer Drug Screen. Data for the mlh1 rad18 strain (AID 175)
Conditions: S. cerevisiae mlh1 rad18 strain growth inhibition; at 50.0 µM; stronger effect = higher value
Procedure, shortened: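 A repair-deficient yeast strain is exposed to test compound, and growth is scored relative to vehicle-treated controls.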

Structure (SMILES)	growth inhibition
CN(C)c1ccc(C2=C([O-])C(=C3C=CC(=[N+](C)C)C=C3)C2=O)cc1	-5.55% (inactive)
COc1ccc(NCc2ccc(C)cc2)cc1	3.45% (inactive)
NC(=O)NC(CCCN=C(N)N)C(=O)O (stereo not drawn)	-36.1% (inactive)
CCCCCCC(=O)CCCCCCCCCCCCC(=O)OC	12.7% (inactive)
O=C1Nc2ccccc2CCc2ccccc21	-7.2% (inactive)
c1coc(-c2nc(N=C3N=c4ccccc4=N3)[nH]c2-c2ccco2)c1	4% (inactive)
Cc1ccc(NC(=S)NCCO)cc1	-13.6% (inactive)
CCOc1cccc(/C=C2\N=C(c3ccccc3)OC2=O)c1	10.9% (inactive)
O=C(/C=N/O)Nc1cc(Cl)ccc1Cl	17.3% (inactive)
Cc1nc2c(Cl)cc(Cl)c(Cl)c2s1	51.1% (inactive)
CCOC(=O)c1nc2cc(C)c(C)cc2[nH]c1=O	-1.85% (inactive)
CC(=O)CC1CCCC(CC(C)=O)N1C (stereo not drawn)	0.2% (inactive)
S=C(NNc1ccccc1)NC1CCCCC1	-8.6% (inactive)
CCCCCCCCCCCCCCCC(C)(C)O	5.1% (inactive)
Cc1cccc(C)c1NC(=S)N(C)C	4.65% (inactive)
Nc1cc(S(=O)(=O)c2ccc(O)c(N)c2)ccc1O	9.05% (inactive)
O=CNC(Cc1ccc(O)cc1)C(=O)O (stereo not drawn)	-8.4% (inactive)
CC(=O)NS(=O)(=O)c1ccc2sc(C)nc2c1	-27.7% (inactive)
CCCCCCCCCCCC(=O)CCCCC	-29.4% (inactive)

Structure (SMILES)	growth inhibition
COc1ccc(/C=C/C(=O)c2ccc(Cl)cc2)c(OC)c1	8.75% (inactive)
c1cc[n+](CCNCC[n+]2ccccc2)cc1	36.6% (inactive)
O=C1OC(c2ccccc2)=N/C1=C/c1cccs1	-24.8% (inactive)
O=C(Cc1cccc2ccccc12)N/N=C/c1ccc2c(c1)CCC2	-8.45% (inactive)
O=C1c2ccccc2C(=O)N1/N=C/c1cc(Cl)cc(Cl)c1O	-4.95% (inactive)
Cc1ccc(S(=O)(=O)Nc2ccccc2C2Nc3ccccc3C(=O)O2)cc1 (stereo not drawn)	-13.1% (inactive)
CC1=NOC(=O)C1C(C)(C)C1C(=O)ON=C1C (stereo not drawn)	-18.4% (inactive)
CCOC(=O)c1c(C)nc(C)c(C(=O)OCC)c1-c1cccc([N+](=O)[O-])c1	25.9% (inactive)
CC12CC3(C)CC(C)(C1)CC(C(Cl)C(=O)O)(C2)C3 (stereo not drawn)	29.2% (inactive)
COc1ccc2c(c1C)CN1CCc3cc4c(cc3C1=C2)OCO4	61.1% (inactive)
O=C(O)c1ccccc1C(=O)NNC(=O)c1ccccc1C(=O)O	-13.6% (inactive)
Cc1ccc2c(c1)=N/C(=N\c1nc(O)c(O)[nH]1)N=2	-4.55% (inactive)
Cc1ccc2nc3c(nc2c1)-c1cccc2cccc-3c12	-12.4% (inactive)
C/C=C(/C)N(C(C)=O)N(C(C)=O)c1ccc([N+](=O)[O-])cc1[N+](=O)[O-]	-3.3% (inactive)
CCOc1ccc(N=c2ssc(SC)c2-c2ccccc2)cc1	20.5% (inactive)
C[Si]1(C)N[Si](C)(C)N[Si](C)(C)N1	2.3% (inactive)
CCCCCCCCCCCCOc1ccccc1	7.6% (inactive)
O=C(CCc1ccc(O)cc1)N/N=C/c1cc(Br)ccc1O	-20.6% (inactive)
CC(/C=N/N1C(=O)c2ccccc2C1=O)c1ccccc1 (stereo not drawn)	-10.8% (inactive)
